In all, about 340,000 compounds went through this assay and about 8,500 (2.5%) were called active. The list comes from a sample in which actives are over-represented; it also holds similar structures and randomly drawn compounds. Values without a mark were called inactive.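 How the source made its calls: active means melting temperature shift of at least 10% of the positive control shift, at one fixed dose; inactive means the rest.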

For the assay, the system named is Glutamate receptor ionotropic, NMDA 3A (GRIN3A) ligand-binding domain. The experiment in a line: NR3A LBD thermal stabilization by compounds – biophysical, differential scanning fluorimetry, uHTS, primary screen (AID 1259313). Conditions: at 25 µM, active compounds read high, 0% = protein alone, 100% = glycine-bound protein.
For the molecule `COc1ccc(N2CCN(C(=S)Nc3ccc(S(N)(=O)=O)cc3)CC2)cc1`, the Tm shift relative to glycine control is 1.93%.

As for `O=C(Nc1ccc2c(c1)CCC2)c1cccc(S(=O)(=O)N2CCN(c3ccc(F)cc3)CC2)c1`, the Tm shift relative to glycine control is 2.49%.

For `CC(Sc1nc(-c2ccccc2)cc(C(F)(F)F)n1)C(=O)Nc1ccc2c(c1)OCO2` (stereo not given), the Tm shift relative to glycine control is -3.7%.

On to `CCC(C(=O)OCC(=O)Nc1c(Cl)cc(Cl)cc1Cl)c1ccccc1` (stereo not given), for which the Tm shift relative to glycine control was -8.02%.

For `CC1(C)C=Cc2c(ccc3c2OC[C@@H](c2ccc(O)cc2O)C3)O1`, the Tm shift relative to glycine control is 8.09%.

`CCOC(=O)NN1C(=O)c2ccccc2NC1c1ccccc1O` (stereo not given): the Tm shift relative to glycine control was 1.62%.

Regarding `O=C(CCN1C(=O)C2CCCCC2C1=O)Nc1ccc(OC(F)F)cc1` (stereo not given), the Tm shift relative to glycine control was 2.89%.

For the molecule `CCCOc1ccc(C(=O)NCCc2ccccc2)cc1`, the Tm shift relative to glycine control was 25.8% (active).

`CCc1cccc2c3c([nH]c12)C(CC)(CC(=O)O)OCC3` (stereo not given): the Tm shift relative to glycine control was 14.4% (active).

As for `COCCNC(=O)c1onc(CSc2cccc(C)c2)c1C(=O)O`, the Tm shift relative to glycine control is 18.5% (active).

Turning to `COc1ccc(C(=O)Nc2cccc(S(C)(=O)=O)c2)cc1`, the Tm shift relative to glycine control was 4.52%.

For `Cc1ccc(S(=O)(=O)N2CC(O)C[C@H]2C(=O)OCC(=O)Nc2ccc(N3CCOCC3)cc2)cc1C` (stereo not given in full), the Tm shift relative to glycine control was 1.27%.

For `Cc1c(S(=O)(=O)NC(C)c2ccccc2)c(=O)n(C)c(=O)n1C` (stereo not given), the Tm shift relative to glycine control was -6.52%.

For the molecule `Cc1ccc(C)c(S(=O)(=O)N2CCN(CC(=O)Nc3ccc([N+](=O)[O-])cc3)CC2)c1`, the Tm shift relative to glycine control was -7.08%.

As for `O=C(Cc1ccc(Cl)c(Cl)c1)Nc1ccc(SC(F)F)cc1`, the Tm shift relative to glycine control is 25.9% (active).

`O=C(CC(NS(=O)(=O)c1ccc(Cl)cc1)c1ccco1)NC1CCCC1` (stereo not given): the Tm shift relative to glycine control is -0.32%.

Turning to `O=C1CCC(C(=O)N2CCCCO2)CN1Cc1cccc(C(F)(F)F)c1` (stereo not given), the Tm shift relative to glycine control is 0.67%.

With `Cc1ccc(Oc2cnn(-c3ccccc3)c(=O)c2Br)cc1`, the Tm shift relative to glycine control is -1.23%.

Regarding `O=C(NCc1ccccc1Cl)C1CCN(S(=O)(=O)c2cccc3nonc23)CC1`, the Tm shift relative to glycine control is 2.6%.

As to `CC(=O)Nc1ccc(Nc2cc(C)nc(Nc3ccc(NC(C)=O)cc3)n2)cc1`, the Tm shift relative to glycine control was -4.37%.

On to `CCOc1cc(CNn2c(C)nnc2SCC(=O)NC(C)(C)C)ccc1OCC(=O)NC(C)(C)C`, for which the Tm shift relative to glycine control was -4.76%.

Consider `CCOc1ccccc1NC(=O)Cn1nnc(C(=O)NCc2cccs2)c1N`, for which the Tm shift relative to glycine control was -0.84%.

With `CCOC(=O)N1CCN(S(=O)(=O)c2ccc(Br)cc2)CC1`, the Tm shift relative to glycine control was -0.87%.

Take `O=C(O)c1ccc(/C=N/NC(=O)c2ccc(Br)cc2)cc1`: the Tm shift relative to glycine control is -0.55%.

Turning to `O=C(COC(=O)c1ccncc1)Nc1ccc2c(c1)OCO2`, the Tm shift relative to glycine control is -0.26%.

With `FC(F)(F)c1ccc(-c2cccc3c2C2CC3CCN2Cc2ccccc2)cc1` (stereo not given), the Tm shift relative to glycine control is 0.87%.

In the case of `COc1ccc(-c2nn(-c3ccccc3)cc2/C=C2/SC(=S)N(CCCC(=O)O)C2=O)c(C)c1`, the Tm shift relative to glycine control was 12.5% (active).

`Cc1ccc(S(=O)(=O)N2CCN(CC(=O)N/N=C/c3cc([N+](=O)[O-])ccc3Cl)CC2)cc1`: the Tm shift relative to glycine control was 19.9% (active).

With `COc1cccc(C=CC(=O)C=CC=Cc2ccccc2)c1`, the Tm shift relative to glycine control was -1.98%.

On to `CCCCCNC(=O)c1cccnc1SCC(=O)Nc1ccccc1OC`, for which the Tm shift relative to glycine control was 8.62%.

For the origin of these results see PubChem BioAssay AID1259313 (Sanford-Burnham Center for Chemical Genomics, 2017).
